Screens as filed in PubChem BioAssay.
PostGolgi yeast – growth inhibition of a yeast mutant, post-Golgi transport screen; post-Golgi transport phenotypic cell assay; inhibition, % at 10 µM; 0.9% of 98,000 active; AID 739;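 further: yeast cells grown in 1536-well plates; yeast grown about 18 h at 30C before absorbance read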
Measles CPE – protection of cells from measles virus; protection (pct of control), % at 4 µM; Measles virus-infected cells, CPE protection, absorbance; AID 841; 1.5% of 140,000 active; in the data active means protection mostly above about 24%, no sharp cut-off; inactive means mostly below about 26%
MT1-MMP txn act – MT1-MMP promoter transcription activation | HT1080 MT1-MMP promoter luciferase reporter, luminescence, overnight; hits give high values | activation factor at 10 µM | 0.16% of 86,000 active;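 active means activation factor of at least 2 for MT1-MMP transcription at 10 µM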
PostGolgi ctrl – growth of the yeast control strain, post-Golgi counter-screen; efflux-deficient yeast background strain, growth absorbance A615, 16 h; 5% of 98,000 active; AID 738; inhibition, % at 10 µM
An asterisk follows results filed as active; x = not tested or not shown. Hits are enriched below; roughly 5.3% of the tested compounds scored in any of these assays. Unless noted, no stated cut-off is given here; in the data, active means inhibition above about 30%; inactive means the rest.

SMILES | PostGolgi yeast | Measles CPE | MT1-MMP txn act | PostGolgi ctrl
O=c1[nH]c2ccccc2n1CCCSc1cnc2ccccc2n1 | 5 | 22 | 1 | 43*
Cc1ccc(C)c(SCC(=O)Nc2cc(C)nn2-c2ccc(F)cc2)c1 | x | 10 | x | x
Cc1cc(C)c(C#N)c(SCC(=O)c2ccc(Cl)cc2Cl)n1 | -3 | 4 | 1 | 5
OC(CSc1ccccc1Cl)CN1CCN(c2ccc(F)cc2)CC1 (centres undefined) | 28 | 30 | x | 31*
OCCNc1nc(-c2cccnc2)nc2ccccc12 | 1 | 14 | 1.1 | 13
Cc1cc(C)n(CC(O)Cn2c3ccc(Br)cc3c3cc(Br)ccc32)c(=O)n1 (centres undefined) | 99* | 16 | 1.1 | 103*
Cc1ccc2nc(NC(=O)COC(=O)c3ccc(Br)o3)sc2c1 | -4 | 3 | 1.2 | -8
Brc1ccc2c(c1)OCCOCCOCCOCCOCCO2 | x | 5 | x | x
CCCC(=O)N1CCN(c2ccc(NC(=O)c3cc4ccccc4o3)cc2)CC1 | 3 | 60* | x | 0
CC(C)Cn1c(=O)c(C(=O)Nc2ccncc2)c(O)c2ccccc21 | x | x | 0.9 | x
Cc1cc(=O)[nH]c(N2CCc3ccccc3C2)n1 | 2 | 9 | 1.1 | 46*
COc1ccc(CC(=O)Nc2cccc(S(=O)(=O)N3CCCCCC3)c2)cc1OC | x | 17 | x | x
Cc1ccc(NC(=O)Cc2nnc(SCC(=O)c3ccc(Br)cc3)n2C)cc1 | -1 | 4 | x | 4
CC(=O)Oc1ccc(N(C(C)=O)S(=O)(=O)c2cccs2)c2ccccc12 | 8 | 2 | 0.9 | -4
FC(F)Sc1ccc(NC(=S)NCC2CCCCC2)cc1 | 36* | 4 | 1.2 | 38*
CCC(Sc1nc(-c2ccccc2)c(C#N)c(=O)[nH]1)C(=O)Nc1nnc(C)s1 (centres undefined) | 19 | 15 | x | 0
CCc1nnc(NC(=O)CCC(=O)NC2CCCc3ccccc32)s1 (centres undefined) | x | 12 | x | x
Cn1c(=O)c2c(nc(SCCN3CCOCC3)n2Cc2ccccc2Cl)n(C)c1=O | 4 | 16 | 1.1 | 9
O=C(c1cccc(COc2ccc(Cl)cc2Cl)c1)N1CCN(c2ccccn2)CC1 | 4 | 8 | x | 68*
COc1ccc(/C=C/C(O)=C2/C(=O)N(C)C3(C)CC2c2ccccc2O3)cc1 (centres undefined) | 1 | 7 | 0.9 | 26
O=S(=O)(Nc1ccncc1)c1ccc(Cl)cc1 | -4 | 3 | x | -1
CSc1nnc(-c2ccccc2)n1C | 8 | 4 | 1 | 31*
CCCCOc1cc(C)nc(NCc2ccccc2)n1 | 28 | 4 | 1.1 | 38*
COC(=O)c1c(C)c2c(C)cc3ccccn3c-2c1C(=O)OC | -2 | 6 | x | 0
CCOc1ccc2nc(NC(=O)C(NS(=O)(=O)c3cccc4nsnc34)C(C)C)sc2c1 (centres undefined) | 2 | 5 | x | 14
SMILES | PostGolgi yeast | Measles CPE | MT1-MMP txn act | PostGolgi ctrl
CN(C)C(=O)c1ccc(NC(=O)c2ccccc2Sc2ccccc2C#N)cc1 | x | 4 | x | x
Cc1nn(-c2ccccc2)c(Cl)c1CN(C(=O)CCl)c1cccc2ccccc12 | x | 0 | x | x
Cn1nc(-c2ccc(C(=O)Nc3cccnc3)cc2)c2ccccc2c1=O | 0 | 5 | 1.2 | -4
O=C(c1ccc(C#Cc2ccccc2)o1)N1CCN(c2ccccn2)CC1 | -1 | 8 | 1.1 | 42*
COc1ccc(NC(=O)N2CCC(c3nc(-c4cccs4)no3)CC2)cc1 | 15 | 5 | 1.1 | -4
CCOC(=O)C1CCCN(S(=O)(=O)c2cccs2)C1 (centres undefined) | 2 | 29* | 1.2 | -7
COc1ccc2c(c1)C(c1ccccc1)=NNC(c1ccco1)=N2 | 5 | 49* | x | -3
CCCc1[nH]nc2c1C(c1ccc(OC)c(CSC3=NCCS3)c1)C(C#N)=C(N)O2 (centres undefined) | -3 | 28* | 1 | 6
Cc1ccc(C(=O)CSc2nc3cc(S(=O)(=O)N4CCOCC4)ccc3o2)cc1 | -7 | 6 | 1.2 | 39*
COc1ccc(NC(=O)N2c3ccccc3CC2C)cc1OC (centres undefined) | -1 | 31 | 1 | 10
Cc1cc(Nc2ccc(F)cc2Cl)n2nc(C)nc2n1 | 11 | 7 | 1.1 | 32*
CCOc1cc(C)nc(NCc2ccccc2)n1 | 6 | 5 | 1.2 | 4
COC(=O)C1(CC(C)C)C=CC[N+]1(C)C (centres undefined) | x | x | 1.1 | x
COc1cc(CC(=O)N/N=C/c2ccc([N+](=O)[O-])cc2)c([N+](=O)[O-])cc1OC | x | 11 | x | x
Cc1sc(NC(=O)c2ccco2)c(C(c2ccncc2)N2CCOCC2)c1C (centres undefined) | -4 | 10 | 1 | 33*
Cc1scc(C(=O)N2CCN(S(C)(=O)=O)CC2)c1-c1ccccc1 | -11 | 11 | 1 | 8
COC(=O)Oc1nsnc1N1CCOCC1 | 1 | x | 1.1 | 0
O=C(c1c(O)c2ccccc2oc1=O)C1CCC1 | -1 | 10 | 1 | 14
COc1ccc(C2CC(=O)C3=C(C2)NC(C)=C(C(=O)Nc2ccccc2C)C3c2coc3ccc(C)cc3c2=O)cc1OC (centres undefined) | 98* | 3 | x | 25
O=C(c1ccc2c(c1)N(Cc1ccccc1)CCS2)N1CCCCC1 | 2 | 4 | x | 43*
CC(C)NC(=O)C1CCCN(c2nnc(-n3cccc3)s2)C1 (centres undefined) | 11 | 3 | 1 | -1
c1ccc(COc2ccc(CN3CCN(c4ccccn4)CC3)cc2)cc1 | 73* | 25 | 1.2 | 9
CC(C)(CO)NCC(=O)Nc1cc(C(F)(F)F)cc(NC(=O)CNC(C)(C)CO)c1Cl | x | 4 | x | x
CCN(Cc1cc2ccccc2[nH]c1=O)S(=O)(=O)c1ccccc1 | 0 | 18 | 1 | 30*
COc1ccc(CC(=O)Nc2cccc(C(=O)O)c2C)cc1 | 14 | 6 | 1.3 | 34*
SMILES | PostGolgi yeast | Measles CPE | MT1-MMP txn act | PostGolgi ctrl
Cn1c(=O)c2c(nc(Oc3ccc4c(c3)OCO4)n2Cc2ccc(Cl)cc2)n(C)c1=O | 2 | 4 | 1.1 | 1
O=C(Nc1cccc(C(F)(F)F)c1)N1CCC(c2nc(-c3ccc(F)cc3)no2)CC1 | 1 | 10 | 1.2 | 70*
O=C(CCN1C(=O)c2ccccc2C1=O)N1CCN(C(=O)c2ccccc2)CC1 | 4 | 10 | 1.1 | 2
O=C1CCCN1CC(CN1CCOCC1)Sc1nnnn1-c1ccccc1 (centres undefined) | 1 | 18 | 1.3 | 3
COc1ccccc1CNC(=O)/C=C/c1cc2c(cc1Br)OCO2 | -4 | 0 | x | -6
Clc1ccc(-c2noc(CCCOc3ccccc3)n2)cc1 | 0 | 7 | 1 | 8
CC(=O)OC1c2ccccc2C(=O)N1c1ccccc1C (centres undefined) | 13 | 6 | 1.1 | 8
COc1cccc(C2C(C(=O)c3cccs3)=C(O)C(=O)N2c2cc(C)on2)c1 (centres undefined) | 5 | 37* | 1.1 | -1
Cc1nc2ccc(NC(=O)c3cccs3)cc2c(=O)n1Cc1ccc(Cl)cc1 | -3 | 4 | x | 32*
CCOCCCNC(=O)C(c1ccc(Cl)cc1)N1CCN(c2ccccc2)CC1 (centres undefined) | 5 | 4 | 1.1 | 31*
Cc1ccc(OCCN2CCN(C(=O)CCC(=O)Nc3nnc(C)s3)CC2)cc1 | 1 | 32 | 1.1 | 5
